A number with no mark means an inactive call. Records with an inconclusive call do not appear. Activity calls are given as the source filed them. Unless noted, calls follow the shape of the dose curve; as a rule, active = well fitted curve in either direction with a large enough effect (not every such curve was filed as active); inconclusive = small, poorly fitted or top-dose-only effect, or another doubt; inactive = flat fitted curve, though single readings scatter.

Consider seven compounds from PubChem BioAssay (NCATS).

Test [1] deals with Lysosomal acid glucosylceramidase (Homo sapiens) (UniProt P04062). Description: Glucocerebrosidase-p2 (AID 348; in the data active = potency below about 10 µM; also: potency is read from the fitted curve at half-maximal effect). The conditions noted are these: purified GBA, blue fluorogenic substrate, 40 min. In short, it runs like this: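 Normal human glucocerebrosidase (0.2 nM) with blue fluorogenic substrate (80 uM final) in citrate/phosphate pH 5.9 with 10mM sodium taurocholate, 0.01% tween-20; 40 min RT, NaOH/glycine stop; fluorescence Ex 365/Em 440; AC50 from a titration from 0.6 nM upwards.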

A short description of test [2]: AP1 Signaling Pathway (AID 357).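 Also: ME-180 reporter cells stimulated with EGF at its EC50 level; % is scaled to controls: 0 for no effect and ±100 for the full control effect.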 The conditions noted are these: ME-180 AP-1-bla reporter, EGF-induced, beta-lactamase ratio, 5 h; at 7.69 µM (top of the series) unless noted. In short, it runs like this:
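A ratiometric CCF4 readout (405 nm excitation; 460 and 530 nm emission) quantified AP-1-driven beta-lactamase in ME-180 cells after 5 h with compound and EC50 EGF; AC50 values were derived for activators and inhibitors.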

A short description of test [3]: NFAT Signaling Pathway (AID 444).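 Also: carbachol stimulus at about its EC50 of 1 µM final; % is scaled to controls: 0 for no effect and ±100 for the full control effect.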 The conditions noted are these: Jurkat NFAT-bla M1, carbachol, beta-lactamase ratio, 5 h; at 7.69 µM (top of the series) unless noted. Summed up: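 Read-out: CCF4 FRET ratio (460 nm/530 nm) after 1 h RT dye loading, used for %activity and AC50 from titration series. Cells: Jurkat NFAT-β-lactamase/M1 line, treated with compound plus 1 uM carbachol for 5 h, 37 °C.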

Test [4] is described as follows: Stat Signaling Pathway (AID 446).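 Also: ME-180 cervical cancer cells given 40 pM IL-6 alongside compound; SIE-controlled beta-lactamase reporter measured as 460/530 nm FRET emission ratio; % is scaled to controls: 0 for no effect and ±100 for the full control effect.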 The conditions noted are these: ME-180 SIE beta-lactamase reporter, IL-6 stimulated, 5 h; at 7.69 µM (top of the series) unless noted. Summed up: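 Overnight-plated ME-180 cells bearing a STAT Inducible Element beta-lactamase reporter; 5 h co-exposure to compound and 40 pM IL-6; values normalized to 300 pM IL-6 and 125 nM JAK inhibitor controls.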

Test [5] concerns the target Glucocorticoid receptor (Homo sapiens) (UniProt P04150). The test is described as follows: GR-EFC Redistribution (AID 451; calls by dose curve; also: potency is read from the fitted curve at half-maximal effect). The conditions noted are these: CHO-K1 GR-EFC translocation, beta-gal luminescence, 2 h. Summed up: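 Translocation of GR-ED fusion to nuclear EA restores b-gal, read by luminescence after 1 h room-temperature detection. Engineered CHO-K1 biosensor cells, 1,000/well, exposed 2 h at 37 C to titrations up to 46 uM final.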

Test [6] deals with Mitogen-activated protein kinase 10 (Mus musculus) (UniProt Q61831). Description: JNK3 AlphaScreen Assay (AID 530).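 Also: kinase came from lysate of stimulated human HepG2 cells; signal reports phosphorylation of biotinylated GST-cJun 1-79 at Ser73 with 10 µM ATP; % is scaled to controls: 0 for no effect and ±100 for the full control effect.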 The conditions noted are these: JNK3 lysate, c-Jun phosphorylation; series mostly up to 57.1 µM. Summed up: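 Kinase buffer: 20 mM Tris-HCl pH 7.6, 10 mM MgCl2, 1 mM DTT, 0.1 mM Na3VO4, 0.01% Tween-20; ATP 10 uM. Substrate biotin-GST-cJun(1-79), enzyme from activated HepG2 lysates. Detection by Ser73 phospho-antibody AlphaScreen.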
(Bead proximity is the source of the signal in Alpha formats.)

Test [7] addresses 3',5'-cyclic-AMP phosphodiesterase 4B (Homo sapiens) (UniProt Q07343). The test is described as follows: qHTS Assay for Inhibitors of PDE-IV (AID 607; active = well fitted activation curve with a large enough effect in the main read-out, with a control signal flat, not every such curve was filed as active; also: % of control where 0% means no effect). The conditions noted are these: HEK293 ACTOne CNG channel cells, membrane potential fluorescence; series mostly up to 22.9 µM. In short, it runs like this:
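Live HEK293 cells with a modified cyclic nucleotide-gated (CNG) channel report intracellular cAMP via membrane-potential dye fluorescence (ex 535/em 590 nm). Endogenous PDE-IV was targeted. Compounds were tested at up to 22.9 uM final; RO 20-1724 100 uM served as control.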
For orientation: qHTS replaces the single test concentration by a dilution series.

The target of test [8] is Cytochrome P450 3A4 (Homo sapiens) (UniProt P08684). The test is described as follows: qHTS Assay for Activators of Cytochrome P450 3A4 (AID 885; active = well fitted curve in the direction sought with a large enough effect; an effect the other way counts as inactive or inconclusive; also: nearly all actives have a fitted effect of over 65% in size; also: potency is read from the fitted curve at half-maximal effect). The conditions noted are these: recombinant CYP3A4, Luciferin-PPXE luminescence, 60 min; series mostly up to 57.1 µM. In short, it runs like this: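 Using 20nM recombinant human CYP3A4 in potassium phosphate (200mM), substrate Luciferin-PPXE at 25uM, luminescent luciferin detection followed a 60-min RT NADPH reaction; data scaled to 57 uM ketoconazole.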

Test [9] can be described thus: Primary qHTS for small molecule stabilizers of the endoplasmic reticulum resident proteome: Secreted ER Calcium Modulated Protein (SERCaMP) assay (AID 1508630; active = well fitted curve in the direction sought with a large enough effect; an effect the other way counts as inactive or inconclusive; also: % is scaled to controls: 0 for no effect and ±100 for the full control effect). The conditions noted are these: SH-SY5Y GLuc-SERCaMP (Gaussia luciferase released on ER calcium loss) secretion, thapsigargin, luminescence; series mostly up to 38.4 µM. In short, it runs like this: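 The SH-SY5Y reporter protocol was run at 3 concentrations up to 38.3 uM (primary) or 11 concentrations (follow-up): 16 h compound, 100 nM thapsigargin for 4 h, then extracellular luciferase luminescence.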

Test [10] deals with Glucocorticoid receptor (Homo sapiens) (UniProt P04150). Description: GR-GFP Redistribution (AID 450;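 active = compounds whose dose series gives a full or clear partial fitted curve of increased nuclear translocation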; also: potency is read from the fitted curve at half-maximal effect). The conditions noted are these: U2OS GR-GFP nuclear translocation, laser cytometry, 2 h.
The nature of test [11]: qHTS Assay for Identification of Small Molecule Agonists for Hypoxia Response Element Signaling Pathway (AID 914; active = well fitted activation curve with a large enough effect in the signal ratio, with a control signal flat, not every such curve was filed as active; the % refers to the signal ratio; also: % of control where 0% means no effect). The conditions noted are these: ME-180 (cervical carcinoma) HRE-bla reporter, beta-lactamase ratio, CoCl2, 17 h; activation: active compounds read high. In short, it runs like this: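 Read-out: CCF4 FRET ratio of 460nm to 530nm emission (excitation 405nm) after 2.5 hours at room temperature, taken from HRE-bla ME-180 cells that had been exposed to compound and EC50 CoCl2 for 17 hours.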

For test [12], the target named is Cytochrome P450 3A4 (Homo sapiens) (UniProt P08684). Description: qHTS Assay for Inhibitors and Substrates of Cytochrome P450 3A4 (AID 884; active = well fitted curve in the direction sought with a large enough effect; an effect the other way counts as inactive or inconclusive; also: % is scaled to controls: 0 for no effect and ±100 for the full control effect; nearly all actives have a fitted effect of over 50% in size). The conditions noted are these: recombinant CYP3A4, Luciferin-PPXE luminescence; series mostly up to 57.1 µM. In short, it runs like this:
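Luminescent readout of luciferin produced by CYP3A4 (20 nM) dealkylation of Luciferin-PPXE, 25 uM (its KM). NADPH-driven reaction ran 60 min at RT after 10 min compound preincubation; data scaled to 57 uM ketoconazole as 100% inhibition.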

Chain of Lysosomal acid glucosylceramidase (Homo sapiens) (P04062 whole entry, looked up): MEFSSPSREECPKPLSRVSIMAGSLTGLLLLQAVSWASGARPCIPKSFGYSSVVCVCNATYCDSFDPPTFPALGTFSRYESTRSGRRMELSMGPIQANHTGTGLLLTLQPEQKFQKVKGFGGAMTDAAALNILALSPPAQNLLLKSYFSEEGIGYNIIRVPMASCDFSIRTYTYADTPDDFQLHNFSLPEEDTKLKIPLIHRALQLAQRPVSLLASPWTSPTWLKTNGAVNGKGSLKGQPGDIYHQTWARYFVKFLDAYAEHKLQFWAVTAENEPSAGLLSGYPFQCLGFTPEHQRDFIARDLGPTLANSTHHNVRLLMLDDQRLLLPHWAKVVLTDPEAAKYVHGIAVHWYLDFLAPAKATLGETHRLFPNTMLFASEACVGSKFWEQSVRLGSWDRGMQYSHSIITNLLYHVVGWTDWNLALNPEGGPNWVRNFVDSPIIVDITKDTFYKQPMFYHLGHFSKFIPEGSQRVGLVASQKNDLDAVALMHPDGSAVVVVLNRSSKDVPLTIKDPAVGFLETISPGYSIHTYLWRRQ
Chain of 3',5'-cyclic-AMP phosphodiesterase 4B (Homo sapiens) (Q07343 whole entry, looked up): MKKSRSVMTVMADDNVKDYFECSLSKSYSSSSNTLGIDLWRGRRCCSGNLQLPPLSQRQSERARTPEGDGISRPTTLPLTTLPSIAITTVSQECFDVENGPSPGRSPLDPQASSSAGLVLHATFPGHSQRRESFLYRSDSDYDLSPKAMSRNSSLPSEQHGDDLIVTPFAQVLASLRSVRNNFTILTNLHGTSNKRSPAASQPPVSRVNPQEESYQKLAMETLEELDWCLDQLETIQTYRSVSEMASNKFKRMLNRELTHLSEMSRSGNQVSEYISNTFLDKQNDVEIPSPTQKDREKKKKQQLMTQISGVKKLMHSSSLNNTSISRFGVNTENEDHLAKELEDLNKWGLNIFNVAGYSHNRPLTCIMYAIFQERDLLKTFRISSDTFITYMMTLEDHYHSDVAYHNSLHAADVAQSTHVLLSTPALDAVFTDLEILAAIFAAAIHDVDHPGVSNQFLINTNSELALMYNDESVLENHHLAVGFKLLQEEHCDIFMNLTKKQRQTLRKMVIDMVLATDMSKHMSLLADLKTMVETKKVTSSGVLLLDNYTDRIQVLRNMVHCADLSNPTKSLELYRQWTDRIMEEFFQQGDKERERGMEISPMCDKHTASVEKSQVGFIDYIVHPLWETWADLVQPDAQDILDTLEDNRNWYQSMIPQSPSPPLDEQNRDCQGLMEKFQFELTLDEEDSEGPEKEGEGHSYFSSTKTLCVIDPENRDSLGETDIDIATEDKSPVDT
Chain of Glucocorticoid receptor (Homo sapiens) (P04150 whole entry, looked up, the tested form may be a part): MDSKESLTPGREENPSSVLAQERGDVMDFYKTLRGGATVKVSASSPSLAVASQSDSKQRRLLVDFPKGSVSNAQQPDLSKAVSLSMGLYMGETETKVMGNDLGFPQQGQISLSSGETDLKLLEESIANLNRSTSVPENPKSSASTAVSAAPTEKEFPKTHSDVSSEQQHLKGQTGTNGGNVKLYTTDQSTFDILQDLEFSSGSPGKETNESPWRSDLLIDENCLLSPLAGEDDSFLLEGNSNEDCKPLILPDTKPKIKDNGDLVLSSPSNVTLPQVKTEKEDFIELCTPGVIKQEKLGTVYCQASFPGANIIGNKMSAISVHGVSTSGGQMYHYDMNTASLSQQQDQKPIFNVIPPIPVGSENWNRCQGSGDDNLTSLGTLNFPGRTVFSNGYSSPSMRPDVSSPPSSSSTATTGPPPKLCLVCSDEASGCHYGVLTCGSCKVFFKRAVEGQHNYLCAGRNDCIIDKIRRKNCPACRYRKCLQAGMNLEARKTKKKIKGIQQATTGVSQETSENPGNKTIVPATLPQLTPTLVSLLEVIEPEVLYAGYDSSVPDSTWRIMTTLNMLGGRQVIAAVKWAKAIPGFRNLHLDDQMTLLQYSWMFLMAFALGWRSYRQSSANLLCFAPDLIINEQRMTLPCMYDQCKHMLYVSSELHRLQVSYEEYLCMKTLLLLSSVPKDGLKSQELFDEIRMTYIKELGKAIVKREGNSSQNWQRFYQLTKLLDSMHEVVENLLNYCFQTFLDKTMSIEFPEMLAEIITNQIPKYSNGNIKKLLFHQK
Chain of Cytochrome P450 3A4 (Homo sapiens) (P08684 whole entry, looked up): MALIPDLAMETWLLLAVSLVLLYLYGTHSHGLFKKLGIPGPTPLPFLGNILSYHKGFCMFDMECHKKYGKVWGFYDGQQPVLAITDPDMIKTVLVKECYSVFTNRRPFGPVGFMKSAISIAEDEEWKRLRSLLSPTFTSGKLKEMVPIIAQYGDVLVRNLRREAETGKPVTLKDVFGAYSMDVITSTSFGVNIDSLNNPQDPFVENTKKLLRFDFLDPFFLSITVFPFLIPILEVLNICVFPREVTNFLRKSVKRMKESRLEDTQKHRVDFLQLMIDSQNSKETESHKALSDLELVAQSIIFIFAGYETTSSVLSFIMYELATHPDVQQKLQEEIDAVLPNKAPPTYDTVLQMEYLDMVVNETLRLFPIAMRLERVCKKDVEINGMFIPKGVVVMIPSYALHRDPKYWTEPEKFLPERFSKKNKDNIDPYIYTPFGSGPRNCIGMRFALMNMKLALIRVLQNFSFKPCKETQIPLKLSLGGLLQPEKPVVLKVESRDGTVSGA

As for `O=C(Nc1cccc(F)c1)N1CCC2(CC1)CCN(C(=O)c1ccncc1)CC2`, the values for the Potency in test [1] and in test [5] were more than 11.4 µM and more than 46 µM, respectively. Also, the results for the activity change, negative = inhibition in test [2] and in test [3] were -9.1% and -6.93%, respectively. Besides, the activity, negative = inhibition in [4] was -7.63%. Moreover, the Potency result in test [6], in test [7] and in [8] was “inactive” throughout. In test [9], the result was inactive.

As to `O=C(c1ccncc1)N1CCC2(CCN(Cc3cc(C(F)(F)F)cc(C(F)(F)F)c3)CC2)CC1`, the Potency in test [1] is more than 11.4 µM; in [5], more than 46 µM. The activity change, negative = inhibition in test [2] was 2.71%. Besides, in test [4], the activity, negative = inhibition was -0.397%. In addition, the Potency result in [6] and in [7] was “inactive” in each case. Further, the result in test [9] was inactive.

With `COCC(=O)N1CCC[C@@]2(CCN(Cc3nccs3)C2)C1`, the values for the Potency in test [1] and in test [5] were more than 11.4 µM and more than 46 µM, respectively. Also, the results for the activity change, negative = inhibition in [2] and in [3] were -2.92% and 0.146%, respectively. Further, in test [4], the activity, negative = inhibition was 4.7%. Also, the Potency entry in [6], in test [7] and in test [8] was “inactive” each time. In addition, the outcome in [9] was inactive.

For the compound `O=c1c(CCc2ccccc2)nc2cnc(Nc3ccccc3)nc2n1Cc1cccs1`, the results for the Potency in test [1], in [10] and in test [5] were more than 11.4 µM, more than 9.22 µM and more than 46 µM, respectively. The activity change, negative = inhibition in test [2] was -26.7%. Further, in test [4], the activity, negative = inhibition is -23.5%. In addition, the Potency entry in [6] and in test [7] was “inactive” in each case. Besides, the outcome in [9] was inactive.

Consider `CC(=O)N1CCC2(CC1)CCN(c1ccccc1)CC2`, for which the results for the Potency in test [1] and in test [5] were more than 11.4 µM and more than 46 µM, respectively. For the same compound, the activity change, negative = inhibition was 16.1% in [2] and -0.227% in [3]. Moreover, the activity, negative = inhibition in test [4] was 2.99%. Moreover, the Potency result in test [6] and in test [7] was “inactive” throughout. Moreover, in test [11], the activation is -2.78%. For the same compound, the result in test [9] was inactive.

In the case of `Cn1cccc1C(=O)N1CCC2(CCCN(Cc3nccs3)C2)CC1`, the Potency is more than 11.4 µM in test [1] and more than 46 µM in [5]. Moreover, in test [2], the activity change, negative = inhibition is -3.56%. The activity, negative = inhibition in test [4] is -8.95%. For the same compound, the Potency result in [6] and in [7] was “inactive” each time. The result in test [9] was inactive.

In the case of `O=C(c1cccc(F)c1)N1CCC2(CC1)CN(c1ccccc1)C2`, the Potency was more than 11.4 µM in test [1], more than 46 µM in test [5] and 7.94 µM (active) in test [8]. Besides, the values for the activity change, negative = inhibition in [2] and in [3] were -0.575% and 6.14%, respectively. The activity, negative = inhibition in [4] was -1.57%. Further, the Potency result in [6], in [7] and in [12] was “inactive” in each case. In [9], the outcome was inactive.
